In article PMC10668032, “Altered binding affinity of SIX1-Q177R correlates with enhanced WNT5A and WNT pathway effector expression in Wilms tumor”:
Over roughly 33,000 sequences, “e-score” has its median near -0.05; the highest 2% begin near 0.38. Only a selection was taken, and the highest values are over-represented in it overall.

target: T1, SIX1-Q177R homeodomain (human, UniProt Q15475 108-198, Q177R); experiment: universal protein binding microarray; Universal all-10-mer PBM (8x60K, AMADID 030236), 300 nM GST-tagged protein, Alexa Fluor 488 anti-GST; buffer, salt, pH and temperature not stated (as in Berger); high values mean tight binding; conditions: protein: ivt; tags: N-terminal GST; dsDNA, one strand shown
T1 sequence: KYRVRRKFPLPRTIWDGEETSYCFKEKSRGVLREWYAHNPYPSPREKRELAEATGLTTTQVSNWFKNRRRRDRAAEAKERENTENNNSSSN
In short: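 GST-tagged homeodomains were made by in vitro transcription/translation and quantified by anti-GST western blot against a recombinant GST standard curve. They were applied in duplicate at 300 nM final concentration to universal 'all 10-mer' protein binding microarrays (8×60K format). Binding was quantified as 8-mer E-scores with the Universal PBM Analysis Suite.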

Row | Sequence | binding signal [E-score]
1 | CTCGGACA | 0.171 ± 0.0363
2 | GAGCACAC | 0.262 ± 0.0319
3 | CCTACCCC | 0.227 ± 0.00219
4 | ACACGGAA | 0.398 ± 0.0244
5 | CCCCCCGC | 0.248 ± 0.0302
6 | ACTACACT | 0.431 ± 0.0136
7 | CCGGGTAC | 0.294 ± 0.0102
8 | AGCACACC | 0.38 ± 0.026
9 | ATAGGGGG | 0.259 ± 0.00343
10 | CACACCAA | 0.38 ± 0.0115
11 | CTCGTGTC | 0.409 ± 0.0114
12 | ATAATACA | 0.166 ± 0.023
13 | GCTGACAC | 0.444 ± 0.00725
14 | CCTATCAC | 0.173 ± 0.0477
15 | TAGTGTAA | 0.408 ± 0.0318
16 | CCTCAACA | 0.204 ± 0.0178
17 | TAGCACCA | 0.2242 ± 0.00214
18 | GACACACA | 0.334 ± 0.044
19 | GTGTTATA | 0.432 ± 0.0299
20 | GCACCCCC | 0.311 ± 0.046
21 | GAAAACAC | 0.383 ± 0.0136
22 | ACACACGA | 0.251 ± 0.0465
23 | CACCCCAG | 0.36 ± 0.0234
24 | ACGCCACG | 0.171 ± 0.0126
25 | ACACTGCA | 0.385 ± 0.00749

Row | Sequence | binding signal [E-score]
26 | ACGCCCAG | 0.1915 ± 0.000269
27 | CCAACAAC | 0.211 ± 0.0163
28 | ACACCATC | 0.4671 ± 0.000891
29 | CGGGCACA | 0.1994 ± 0.000764
30 | CCTGACAC | 0.452 ± 0.00834
31 | ACCCGGGA | 0.192 ± 0.0367
32 | GGGTCCCA | 0.1517 ± 0.0014
33 | CACGCCTG | 0.202 ± 0.0125
34 | CTGTTACA | 0.238 ± 0.0173
35 | CCTACGCA | 0.17 ± 0.0129
36 | CCCGGACA | 0.233 ± 0.00728
37 | GAGTATCA | 0.228 ± 0.0455
38 | TACACTAA | 0.381 ± 0.0182
39 | CTAGACAC | 0.393 ± 0.0124
40 | CACCAGGG | 0.284 ± 0.0249
41 | ACGCCCGA | 0.17 ± 0.0302
42 | CACCGTAG | 0.255 ± 0.00273
43 | AATACACA | 0.188 ± 0.0145
44 | CCGCCCGA | 0.174 ± 0.00646
45 | CGGGTATC | 0.374 ± 0.0147
46 | CCTTATAA | 0.179 ± 0.0218
47 | GTGTAGCA | 0.425 ± 0.0131
48 | CCCTGTAC | 0.173 ± 0.0309
49 | CGCCGCAC | 0.151 ± 0.00857
50 | AGTTTATC | 0.208 ± 0.0174

Row | Sequence | binding signal [E-score]
51 | GTATTCTA | 0.1741 ± 0.00132
52 | ACCAGATA | 0.162 ± 0.0127
53 | ACACTTGA | 0.376 ± 0.0165
54 | ACCCTTCA | 0.166 ± 0.0264
55 | GAGGACAC | 0.401 ± 0.00566
56 | CTAGTGTA | 0.391 ± 0.0289
57 | ACACGTGC | 0.383 ± 0.0133
58 | ACACGCAA | 0.3952 ± 0.00317
59 | ACCAAGTG | 0.208 ± 0.0393
60 | CACTCTGC | 0.187 ± 0.0156
61 | ATCCCTAG | 0.154 ± 0.00215
62 | ATGTGTAA | 0.225 ± 0.00674
63 | AGGGGTTA | 0.21 ± 0.0107
64 | ACTAGGGA | 0.18 ± 0.018
65 | GTAAGCAC | 0.189 ± 0.00735
66 | CCGACCGG | 0.172 ± 0.0141
67 | ACCGCTAG | 0.171 ± 0.0167
68 | ATATACAC | 0.409 ± 0.0246
69 | ACACCCTA | 0.4661 ± 0.00184
70 | GGGTATAC | 0.262 ± 0.00267
71 | ATGAACCC | 0.198 ± 0.0247
72 | CAACACCA | 0.4741 ± 0.00414
73 | ACTCCATG | 0.212 ± 0.0247
74 | AACCCACC | 0.194 ± 0.0122
75 | GGTGCATA | 0.195 ± 0.0199

Row | Sequence | binding signal [E-score]
76 | GTATCACA | 0.3 ± 0.034
77 | AAGCGGTG | 0.214 ± 0.0624
78 | GCTCACAC | 0.276 ± 0.0114
79 | AACACTCC | 0.379 ± 0.0156
80 | CTACGACA | 0.172 ± 0.0171
81 | CCGGTACA | 0.224 ± 0.00738
82 | CAATACAC | 0.371 ± 0.0193
83 | CCCCGTCG | 0.161 ± 0.0244
84 | CAGTGTTA | 0.402 ± 0.00939
85 | CACCGAGA | 0.276 ± 0.0313
86 | TACGTACA | 0.18 ± 0.0207
87 | CTCGACAC | 0.419 ± 0.0214
88 | GGTACACA | 0.322 ± 0.0315
89 | GGTGCCAC | 0.195 ± 0.0196
90 | CACACTGC | 0.258 ± 0.0222
91 | GTGACACA | 0.333 ± 0.0417
92 | CACCATGG | 0.343 ± 0.0218
93 | AACACAAC | 0.176 ± 0.0727
94 | GCACCGCA | 0.169 ± 0.0396
95 | GGGTGACA | 0.302 ± 0.0147
96 | ACACCTGA | 0.4477 ± 0.00107
97 | CACGACCA | 0.227 ± 0.0193
98 | GGGGTTAC | 0.261 ± 0.0216
99 | ACGTGGTG | 0.3594 ± 0.00155
100 | TGTGCACA | 0.21 ± 0.0348

Row | Sequence | binding signal [E-score]
101 | ATGACACC | 0.4917 ± 0.00156
102 | CAAAATAC | 0.162 ± 0.0251
103 | TGTCGGAA | 0.233 ± 0.0472
104 | CCGCGACA | 0.241
105 | CGTTACAC | 0.424 ± 0.0188
106 | ACACCTCT | 0.467 ± 0.0079
107 | AGCAACAC | 0.361 ± 0.00441
108 | ACCTGGAG | 0.222 ± 0.0157
109 | CACCACTA | 0.3486 ± 0.00204
110 | GTATCCTA | 0.187 ± 0.00559
111 | AACACTAG | 0.357 ± 0.0233
112 | GCTATACC | 0.169 ± 0.0037
113 | CACCATTC | 0.23 ± 0.0429
114 | ATTAAAAC | 0.158 ± 0.019
115 | ACACCTGT | 0.46033 ± 0.000212
116 | AGCACCAT | 0.16 ± 0.0114
117 | AAGCGACA | 0.229 ± 0.0424
118 | CGTGTACA | 0.427 ± 0.00703
119 | CACGGCTC | 0.154 ± 0.0275
120 | GTGTTGCA | 0.3853 ± 0.00118
121 | CACCGCTC | 0.27 ± 0.013
122 | AGTACCCA | 0.175 ± 0.0132
123 | GGGATCAC | 0.2771 ± 0.000933
124 | CCCTAGTC | 0.167 ± 0.0143
125 | AATGGTGT | 0.4746 ± 0.00144

Row | Sequence | binding signal [E-score]
126 | ACCTCCCA | 0.191 ± 0.00743
127 | ACCATCAG | 0.181 ± 0.0146
128 | ATAAACAC | 0.365 ± 0.0198
129 | GTATGGTA | 0.159 ± 0.00206
130 | ACAAGGGT | 0.21 ± 0.00286
131 | ACCACACG | 0.297 ± 0.00738
132 | CCCCACCG | 0.228 ± 0.054
133 | GCACGACC | 0.255 ± 0.00765
134 | ACACACAG | 0.269 ± 0.0266
135 | CCCTAAGA | 0.276 ± 0.0324
136 | ACCCCGCT | 0.209 ± 0.0248
137 | CGGTATCA | 0.312 ± 0.00867
138 | CACCCTAC | 0.387 ± 0.01
139 | AACACGCC | 0.366 ± 0.013
140 | TGTCCTAA | 0.241 ± 0.0454
141 | CACGCCCC | 0.29 ± 0.0136
142 | AGTTACAC | 0.449 ± 0.0313
143 | AGGGTAGG | 0.176 ± 0.00576
144 | CCATGGGA | 0.153 ± 0.052
145 | CACACAAC | 0.153 ± 0.0694
146 | GTATCGTA | 0.18 ± 0.0138
147 | AACACGCA | 0.396 ± 0.0109
148 | CACGGGGA | 0.199 ± 0.0103
149 | AGTGTCAA | 0.424 ± 0.0101
150 | ATAACTCC | 0.181 ± 0.0433

Row | Sequence | binding signal [E-score]
151 | CTAGACCC | 0.184 ± 0.00755
152 | ACACCCAG | 0.4602 ± 0.00339
153 | ACGCTGGG | 0.154 ± 0.0213
154 | TAGTGACA | 0.211 ± 0.0357
155 | CGATCACG | 0.173 ± 0.0459
156 | ACCCCTAG | 0.208 ± 0.00908
157 | ACCCCCAT | 0.272 ± 0.0289
158 | GACCCCAC | 0.2185 ± 0.00167
159 | CGGGATCA | 0.269 ± 0.00773
160 | CGCGTGTA | 0.43 ± 0.00692
161 | AACCCGGG | 0.244 ± 0.0275
162 | ACCGGGGG | 0.238 ± 0.00986
163 | ACTACACA | 0.265 ± 0.0483
164 | ACCCAAGA | 0.163 ± 0.00205
165 | AGAACACG | 0.356 ± 0.0118
166 | CGAACCCC | 0.238 ± 0.0417
167 | TGCACCAA | 0.211 ± 0.0149
168 | ACACACGG | 0.301 ± 0.0255
169 | CGACACAA | 0.201 ± 0.104
170 | TAAACACA | 0.214 ± 0.0172
171 | AGGGCGTG | 0.169 ± 0.0301
172 | GCGGTGTA | 0.4849 ± 0.00132
